# Measurements taken from publication PMC5540273 (PLoS ONE, 2017).
# Legend:
# Details in all cases: concentration: 1 μM, replicates: in singlicate; n = 1
# DDR2 = test system: DDR2
# DLK = test system: T1, DLK
# T1 construct: gene MAP3K12
# DMPK2 = test system: T2, DMPK2
# T2 construct: gene CDC42BPG
# DMPK = test system: DMPK
# DRAK1 = test system: T3, DRAK1
# T3 construct: gene STK17A
# DRAK2 = test system: T4, DRAK2
# T4 construct: gene STK17B
# DYRK1A = test system: DYRK1A
# DYRK1B = test system: DYRK1B
# DYRK2 = test system: DYRK2
# EGFR = test system: EGFR
# 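Also: KINOMEscan kinase panel screen.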
Structure (SMILES),%Inh (DDR2) [%],%Inh (DLK) [%],%Inh (DMPK2) [%],%Inh (DMPK) [%],%Inh (DRAK1) [%],%Inh (DRAK2) [%],%Inh (DYRK1A) [%],%Inh (DYRK1B) [%],%Inh (DYRK2) [%],%Inh (EGFR) [%]
Fc1cccc(COc2ccc(Nc3ncnc4cc[nH]c34)cc2Cl)c1,0,0,16,1,55,6,8,25,22,100
OCCOCCn1ccc2ncnc(Nc3ccc(Oc4cccc(Cl)c4)c(Cl)c3)c21,0,0,0,0,0,0,0,0,0,100
CC(C)(C)OC(=O)NC1CCCN(c2cc(-c3ccc4c(N)n[nH]c4c3)nc(N)n2)C1 (centres unmarked) [GSK2286096],0,2,0,0,96.3,0,14,100,80,27
O=C(Nc1ccccc1F)NC1CCN(c2ccnc(Nc3ccc(F)cc3)n2)C1 (centres unmarked) [GSK1379722],11,23,1,0,0,0,19,22,0,0
Fc1ccc(-c2ncn(CCCNCc3ccccc3)c2-c2ccncc2)cc1,3,0,55,3,0,0,22,22,10,17
